# From publication PMC10668032, “Altered binding affinity of SIX1-Q177R correlates with enhanced WNT5A and WNT pathway effector expression in Wilms tumor”
# In all, about 33,000 sequences were measured (“e-score”: median about -0.053, highest 2% from about 0.38 on). This excerpt belongs to a sample that is enriched for the highest values.
# Target: T1, SIX1 homeodomain (reference allele) (human, UniProt Q15475 108-198)
# T1 sequence: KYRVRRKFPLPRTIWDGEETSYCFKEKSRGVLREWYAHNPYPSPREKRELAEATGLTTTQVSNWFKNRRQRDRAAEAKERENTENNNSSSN
# Assay: universal protein binding microarray; Universal all-10-mer PBM (8x60K, AMADID 030236), 300 nM GST-tagged protein, Alexa Fluor 488 anti-GST; buffer, salt, pH and temperature not stated (as in Berger); high values mean tight binding
# Details: protein: ivt; tags: N-terminal GST; dsDNA, one strand shown
# Method in brief: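 Homeodomains fused to GST were made by in vitro transcription/translation and measured by anti-GST western blot with a recombinant GST standard curve. At 300 nM final concentration, they were applied in duplicate to universal 'all 10-mer' protein binding microarrays (8×60K format).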
row,Sequence,binding signal
1,AAGGATAA,0.167 ± 0.034 E-score
2,ATCCTTCG,0.228 ± 0.0545 E-score
3,GGGCTCAC,0.268 ± 0.0467 E-score
4,ACCCGAGA,0.213 ± 0.00331 E-score
5,CGATCACC,0.34 ± 0.0407 E-score
6,CCGAATCC,0.163 ± 0.0406 E-score
7,AGATACAG,0.246 ± 0.0181 E-score
8,ACACCTCT,0.239 ± 0.0609 E-score
9,GATACATC,0.4297 ± 0.000849 E-score
10,CAAAGATC,0.209 ± 0.0122 E-score
11,AGGTATCA,0.487 ± 0.00797 E-score
12,GATCCGCA,0.411 ± 0.0362 E-score
13,CTAGGATA,0.356 ± 0.00923 E-score
14,TACACTGA,0.178 ± 0.0145 E-score
15,ATATGTTC,0.334 ± 0.0471 E-score
16,GGGGATCA,0.4469 ± 0.0011 E-score
17,GTGTATGA,0.17 ± 0.0805 E-score
18,GAAGTATA,0.261 ± 0.108 E-score
19,ATCCATTA,0.244 ± 0.00287 E-score
20,AACACCAT,0.173 ± 0.0172 E-score
21,ACACCTTA,0.238 ± 0.0937 E-score
22,CATCTATC,0.211 ± 0.0124 E-score
23,ATGATATA,0.414 ± 0.0235 E-score
24,GGGGACAC,0.161 ± 0.0585 E-score
25,ATACCAAT,0.3482 ± 0.0028 E-score
26,ATCGTATA,0.324 ± 0.00599 E-score

row,Sequence,binding signal
1,ATACCGGC,0.319 ± 0.00766 E-score
2,GTTTGATA,0.379 ± 0.067 E-score
3,AGGATAAG,0.181 ± 0.0696 E-score
4,GATCGTAC,0.274 ± 0.0438 E-score
5,AATACGCC,0.188 ± 0.0403 E-score
6,AGTATCAT,0.473 ± 0.0218 E-score
7,ATCTTCTA,0.227 ± 0.0812 E-score
8,ATGAGACC,0.295 ± 0.00298 E-score
9,TACATGTA,0.176 ± 0.041 E-score
10,ATAGAATA,0.162 ± 0.00811 E-score
11,CATCCGGA,0.21 ± 0.0635 E-score
12,ACGGGGGA,0.217 ± 0.0264 E-score
13,ATCGGATC,0.426 ± 0.0203 E-score
14,CGTATCCA,0.403 ± 0.0252 E-score
15,AGGGATAG,0.27 ± 0.0085 E-score
16,CGGATCGA,0.34 ± 0.0821 E-score
17,CTGAAACC,0.155 ± 0.0131 E-score
18,GGATTACC,0.271 ± 0.0437 E-score
19,CAGATTGA,0.219 ± 0.0123 E-score
20,CTGGCATA,0.228 ± 0.0218 E-score
21,ATAGTGAT,0.32 ± 0.0209 E-score
22,CCGATACG,0.425 ± 0.0199 E-score
23,ACCGCGCG,0.175 ± 0.0242 E-score
24,GGATACCA,0.426 ± 0.0353 E-score
25,GGGGTCAA,0.151 ± 0.00175 E-score
26,ATCTCAAG,0.215 ± 0.0235 E-score

row,Sequence,binding signal
1,CGATACGC,0.434 ± 0.00646 E-score
2,ACGATATC,0.454 ± 0.0379 E-score
3,AAGATCCT,0.326 ± 0.0346 E-score
4,ATCGTGAG,0.26 ± 0.00974 E-score
5,GATCACCC,0.407 ± 0.0371 E-score
6,ATCTCATG,0.197 ± 0.0118 E-score
7,GAGCGATA,0.344 ± 0.042 E-score
8,AGTGTCAC,0.253 ± 0.0143 E-score
9,ATCCGGCC,0.316 ± 0.022 E-score
10,GATACAAC,0.305 ± 0.0152 E-score
11,GACGTATC,0.42 ± 0.0354 E-score
12,ATACCACA,0.3 ± 0.00694 E-score
13,GCATCCGA,0.203 ± 0.0461 E-score
14,GATCAGCA,0.235 ± 0.00865 E-score
15,GAGACGCC,0.155 ± 0.0256 E-score
16,CGTATCGC,0.453 ± 0.00646 E-score
17,ATCGAGCG,0.156 ± 0.0113 E-score
18,GAGAGATC,0.286 ± 0.00645 E-score
19,GGGTTAGA,0.16 ± 0.0278 E-score
20,CCATATAA,0.155 ± 0.0479 E-score
21,TACCTATA,0.289 ± 0.0262 E-score
22,ATACAATG,0.248 ± 0.00431 E-score
23,AGGATCAT,0.38 ± 0.0194 E-score
24,ATCGGTGA,0.232 ± 0.0224 E-score
25,AGTATCGG,0.4293 ± 0.0041 E-score
26,ATTATCCG,0.351 ± 0.0414 E-score

row,Sequence,binding signal
1,ATACCTGG,0.27 ± 0.0557 E-score
2,ATAGTATA,0.29 ± 0.0405 E-score
3,ATAATATC,0.358 ± 0.0729 E-score
4,TATCCAGA,0.3343 ± 0.00221 E-score
5,ATACTCTG,0.354 ± 0.0279 E-score
6,GATGAGAC,0.20672 ± 0.00017 E-score
7,ACACCGCA,0.351 ± 0.043 E-score
8,ACGATCCG,0.425 ± 0.0168 E-score
9,CCGAAACC,0.185 ± 0.0211 E-score
10,CCGATACC,0.478 ± 0.00955 E-score
11,ATCAATAA,0.182 ± 0.0114 E-score
12,CACTAATA,0.215 ± 0.00278 E-score
13,ATACCCCG,0.4703 ± 0.00344 E-score
14,GGCAATAC,0.181 ± 0.00926 E-score
15,ATAGTGCA,0.163 ± 0.0274 E-score
16,CGTATCCC,0.389 ± 0.00815 E-score
17,ATCGTCTG,0.162 ± 0.0451 E-score
18,CGCGTATA,0.232 ± 0.0592 E-score
19,ACGATCCA,0.284 ± 0.0277 E-score
20,AAAATGAT,0.187 ± 0.101 E-score
21,CAACACCC,0.24 ± 0.00973 E-score
22,TCATCGGA,0.176 ± 0.0293 E-score
23,ATACCGGG,0.399 ± 0.016 E-score
24,GAGATACC,0.44068 ± 0.000332 E-score
25,CGATATAG,0.362 ± 0.0306 E-score
26,ATTATAGC,0.176 ± 0.0442 E-score

row,Sequence,binding signal
1,GGTATTTA,0.191 ± 0.035 E-score
2,CCAGGATA,0.38 ± 0.00746 E-score
3,CATATATG,0.23 ± 0.0477 E-score
4,ATACGAAG,0.199 ± 0.0115 E-score
5,ATACCCGC,0.3787 ± 0.00251 E-score
6,CGGTGTCC,0.352 ± 0.0179 E-score
7,CGCATACC,0.266 ± 0.0145 E-score
8,CACTATCG,0.211 ± 0.013 E-score
9,CTACTATC,0.273 ± 0.0271 E-score
10,ATACATGG,0.3102 ± 0.0018 E-score
11,CATGATAC,0.4813 ± 0.00335 E-score
12,AGGTATGA,0.242 ± 0.0289 E-score
13,AATATCAG,0.225 ± 0.129 E-score
14,GCTATCCA,0.204 ± 0.0406 E-score
15,ATCGGGTC,0.285 ± 0.0351 E-score
16,CCAATACC,0.324 ± 0.0157 E-score
17,ATTAAACC,0.174 ± 0.0609 E-score
18,CAACACCG,0.268 ± 0.021 E-score
19,ACACCGCT,0.224 ± 0.00469 E-score
20,AATACTCT,0.257 ± 0.089 E-score
21,ATATAGGG,0.229 ± 0.0134 E-score
22,CGCCTATC,0.218 ± 0.0337 E-score
23,ATCGTGTC,0.274 ± 0.0122 E-score
24,GAATCCGA,0.188 ± 0.0166 E-score
25,TCGATCCA,0.152 ± 0.142 E-score
26,TAATAATA,0.225 ± 0.0789 E-score

row,Sequence,binding signal
1,ACAGGGAT,0.297 ± 0.0162 E-score
2,AGTGATCG,0.25 ± 0.00845 E-score
3,CAATATCG,0.296 ± 0.0508 E-score
4,CGAGATCG,0.207 ± 0.0304 E-score
5,AGTATACT,0.219 ± 0.0526 E-score
6,GATCCTAA,0.262 ± 0.00612 E-score
7,TAAACCCA,0.161 ± 0.0201 E-score
8,ATCGATTC,0.2 ± 0.0315 E-score
9,ATACTCGG,0.316 ± 0.01 E-score
10,ATATGGTA,0.256 ± 0.011 E-score
11,GGTATGAA,0.224 ± 0.00641 E-score
12,ATACCGTA,0.391 ± 0.00392 E-score
13,ATACTGCG,0.185 ± 0.0499 E-score
14,AGGGGATG,0.201 ± 0.0454 E-score
15,ACTACTCG,0.163 ± 0.00508 E-score
16,ATCACAGC,0.2757 ± 0.00158 E-score
17,TGTATACA,0.3188 ± 0.000346 E-score
18,ACCAGATC,0.349 ± 0.0234 E-score
19,GGTGTCAC,0.476 ± 0.0116 E-score
20,TCATCTCA,0.298 ± 0.0135 E-score
21,ATACTTGC,0.215 ± 0.0473 E-score
22,CGTATCAC,0.484 ± 0.00135 E-score
23,ATACAGCC,0.225 ± 0.1 E-score
24,AGAGATCT,0.198 ± 0.0724 E-score
25,GATATAGC,0.368 ± 0.0388 E-score
26,ATAGCAGG,0.29151 ± 0.000127 E-score

row,Sequence,binding signal
1,ATCAACCC,0.3364 ± 0.0021 E-score
2,CTGGATTA,0.177 ± 0.0302 E-score
3,GATATCAC,0.476 ± 0.018 E-score
4,CGATACCA,0.455 ± 0.0104 E-score
5,ATACTGTG,0.226 ± 0.0353 E-score
6,TACATATA,0.254 ± 0.00881 E-score
7,CGATCGCC,0.257 ± 0.026 E-score
8,GAGATCAC,0.368 ± 0.00856 E-score
9,GTGATCCA,0.377 ± 0.0369 E-score
10,ATCGGTGG,0.189 ± 0.0514 E-score
11,AGGTATAA,0.242 ± 0.0818 E-score
12,CGAATATC,0.308 ± 0.00674 E-score
13,GGCGATGA,0.193 ± 0.0619 E-score
14,CAGGGATC,0.42 ± 0.0412 E-score
15,ATATTACC,0.259 ± 0.0572 E-score
16,ACCGCGAT,0.323 ± 0.00333 E-score
17,CTATCACC,0.35 ± 0.0258 E-score
18,CAGTGTAG,0.161 ± 0.0252 E-score
19,AAGTGATC,0.391 ± 0.00486 E-score
20,GCGGTATA,0.3752 ± 0.00298 E-score
